Data: PubChem BioAssay AID1259412 (Laboratorio de Genomica e Expressao (LGE), UNICAMP, 2018)
The source made the active and inactive calls. No rule for the calls is given here.

Tests used:
[1] = alternative oxidase inhibition and growth effect – profiling panel (AID 1259412); settings: AOX-dependent respiration, at 500 µM; for growth (% of control): O2 uptake, measured here: growth; for O2 uptake (% of control): measured here: O2 uptake, control condition (no AOX);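 as to growth (% of control): growth monitored over 72 h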
[2] = tested on: alternative oxidase (AOX); experiment: as above; settings: AOX-dependent respiration, at 500 µM, stronger effect = lower value
[3] = AOX-dependent treatment condition, stronger effect = lower value

| Compound | growth (% of control) [1, 3] [%] | growth (% of control) ([1]; control condition) [%] | O2 uptake (% of control) ([1]; stronger effect = lower value) [%] | O2 uptake (% of control) [2] |
| --- | --- | --- | --- | --- |
| O=C(Nc1ccc(N2CCOCC2)cc1)c1cccc(Br)c1 | 76.7 | 92.2 | 100 | 85% (active) |
| COc1cccc(C(=O)Nc2cc(OC)c(OC)c(OC)c2)c1 | 104 | 89 | 101 | 77.6% (inactive) |
| O=C(Nc1cccc(NC(=O)c2cccc(Br)c2)c1)c1cccc(Br)c1 | 77.6 | 95.3 | 105 | 66.5% (active) |
| O=C(Nc1cccc(I)c1)c1cccc(Br)c1 | 88.2 | 103 | 92 | 14.3% (active) |
| Nc1cccc(S(=O)(=O)c2cccc(NC(=O)c3cccc(Br)c3)c2)c1 | 86.5 | 64 | 105 | 110% |
| N#Cc1cccc(C(=O)Nc2cccc(I)c2)c1 | 103 | 117 | 87.8 | 32.6% (active) |
| O=C(Nc1cccc([N+](=O)[O-])c1)c1ccccc1 | 61.1 | 103 | 95.6 | 36% (active) |
| COc1cccc(C(=O)Nc2cccc(NC(=O)c3cccc(OC)c3)c2)c1 | 95.4 | 96.8 | 102 | 79.2% (inactive) |
| NC(=O)c1ccccc1NC(=O)c1ccccc1I | 93.3 | 82.7 | 112 | 84.5% (inactive) |
| O=C(Nc1cccc([N+](=O)[O-])c1)c1cccc(Cl)c1 | 84.5 | 90.6 | 93 | 22.3% (active) |
| Cc1cccc(C(=O)NCc2ccc3c(c2)OCO3)c1 | 41.6 | 48.8 | 99 | 25.8% (active) |
| COc1cccc(C(=O)Nc2ccccc2C(N)=O)c1 | 80.1 | 82.1 | 93.7 | 76.2% (inactive) |
| O=C(Nc1cccc(NC(=O)c2cccc(F)c2)c1)c1cccc(F)c1 | 113 | 133 | 97 | 51.3% (active) |
| O=C(Nc1ccccc1)c1cccc(F)c1 | 73.9 | 101 | 103 | 61.8% (active) |
| O=C(Nc1cccc(Br)c1)c1ccccc1 | 51.9 | 71.6 | 88.5 | 15.7% (active) |
| O=C(Nc1cccc(C(F)(F)F)c1)c1cccc(Cl)c1 | 37.9 | 93.2 | 93.2 | 15.8% (active) |
| O=C(Nc1ccc(N2CCOCC2)cc1)c1ccccc1 | 85.7 | 87.8 | 93.3 | 93.8% (inactive) |
| NC(=O)c1ccccc1NC(=O)c1cccc(Br)c1 | 97.2 | 80.6 | 80.8 | 36.9% (active) |
| O=C(NCc1ccc2c(c1)OCO2)c1cccc(Cl)c1 | 55.3 | 72 | 101 | 14.2% (active) |
| O=C(Nc1cccc(OCc2ccccc2)c1)c1cccc(Br)c1 | 90.8 | 93.9 | 107 | 88.7% (active) |
| Nc1cccc(S(=O)(=O)c2cccc(NC(=O)c3cccc(Cl)c3)c2)c1 | 94.1 | 83.7 | 110 | 98.3% (inactive) |
| O=C(Nc1cccc(Cl)c1)c1cccc(Cl)c1 | 48.1 | 80.2 | 89.8 | 9.19% (active) |
| Cc1cccc(C(=O)Nc2cccc(Cl)c2)c1 | 14.9 | 65.6 | 87.4 | 20.9% (active) |
| COc1cc(NC(=O)c2cccc(Br)c2)cc(OC)c1OC | 90.6 | 84.3 | 90 | 63.6% (active) |
| O=C(Nc1cccc(Cl)c1)c1ccccc1 | 46.9 | 118 | 88 | 21.5% (active) |
| COc1cc(NC(=O)c2ccccc2I)cc(OC)c1OC | 91.6 | 90.9 | 92.4 | 80% (active) |

| Compound | growth (% of control) [1, 3] [%] | growth (% of control) ([1]; control condition) [%] | O2 uptake (% of control) ([1]; stronger effect = lower value) [%] | O2 uptake (% of control) [2] |
| --- | --- | --- | --- | --- |
| Cc1cccc(C(=O)Nc2ccccc2)c1 | 50 | 83.2 | 103 | 42.3% (active) |
| O=C(Nc1cccc(Br)c1)c1cccc(F)c1 | 22.3 | 90.4 | 77.9 | 35.1% (active) |
| O=C(NCc1ccc2c(c1)OCO2)c1cccc(F)c1 | 39.8 | 48.8 | 89.6 | 36.9% (active) |
| NC(=O)c1ccccc1NC(=O)c1cccc(Cl)c1 | 65.4 | 68.9 | 85.8 | 41.6% (active) |
| O=C(Nc1ccccc1)c1cccc(I)c1 | 67.8 | 86.4 | 87.7 | 21.9% (active) |
| N#Cc1cccc(C(=O)Nc2ccccc2C(N)=O)c1 | 99.3 | 85.5 | 107 | 95.7% (inactive) |
| N#Cc1cccc(C(=O)Nc2cccc(F)c2)c1 | 55.1 | 107 | 103 | 53.5% (active) |
| O=C(Nc1cccc(I)c1)c1ccccc1 | 95 | 91 | 78.6 | 17.3% (active) |
| O=C(Nc1ccccc1)c1cccc(Cl)c1 | 92.3 | 91.8 | 94.9 | 22% (active) |
| O=C(Nc1cccc(C(F)(F)F)c1)c1cccc(Br)c1 | 58.1 | 99.1 | 80.2 | 22.3% (active) |
| O=C(Nc1ccc(N2CCOCC2)cc1)c1cccc(F)c1 | 94.7 | 90.8 | 104 | 86.3% (inactive) |
| Nc1cccc(S(=O)(=O)c2cccc(NC(=O)c3ccccc3)c2)c1 | 93.3 | 84.2 | 112 | 98.2% (inactive) |
| O=C(Nc1cccc(OCc2ccccc2)c1)c1cccc(Cl)c1 | 95.6 | 92.6 | 110 | 76.1% (active) |
| O=C(Nc1ccccc1)c1ccccc1 | 69.8 | 94.3 | 99.9 | 67.2% (active) |
| O=C(Nc1ccc(N2CCOCC2)cc1)c1cccc(Cl)c1 | 89.6 | 92.8 | 90.9 | 81.3% (active) |
| O=C(Nc1cccc(NC(=O)c2cccc(Cl)c2)c1)c1cccc(Cl)c1 | 90.7 | 114 | 97.7 | 49.2% (active) |
| COc1cccc(C(=O)Nc2cccc(C(F)(F)F)c2)c1 | 11.8 | 57.4 | 90.2 | 37.6% (active) |
| O=C(Nc1cccc(Br)c1)c1cccc(Br)c1 | 82.5 | 91.3 | 81 | 16.5% (active) |
| COc1cccc(C(=O)Nc2cccc([N+](=O)[O-])c2)c1 | 63.7 | 109 | 91.5 | 31.9% (active) |
| O=C(Nc1cccc(OCc2ccccc2)c1)c1cccc(I)c1 | 36.7 | 57 | 100 | 51.2% (active) |
| O=C(Nc1cccc([N+](=O)[O-])c1)c1cccc(I)c1 | 68.4 | 95.6 | 93.5 | 21% (active) |
| COc1cccc(C(=O)Nc2cccc(OCc3ccccc3)c2)c1 | 105 | 86.7 | 91.3 | 79% (active) |
| COc1cccc(C(=O)Nc2ccccc2)c1 | 43.8 | 60.4 | 95.1 | 57.1% (active) |
| O=C(Nc1cccc(NC(=O)c2cccc(I)c2)c1)c1cccc(I)c1 | 107 | 116 | 106 | 89% (active) |
| N#Cc1cccc(C(=O)Nc2cccc([N+](=O)[O-])c2)c1 | 91.7 | 101 | 110 | 98.7% |
| O=C(Nc1cccc(OCc2ccccc2)c1)c1cccc(F)c1 | 86 | 81.9 | 97.4 | 41.2% (active) |

| Compound | growth (% of control) [1, 3] [%] | growth (% of control) ([1]; control condition) [%] | O2 uptake (% of control) ([1]; stronger effect = lower value) [%] | O2 uptake (% of control) [2] |
| --- | --- | --- | --- | --- |
| N#Cc1cccc(C(=O)Nc2cccc(C(F)(F)F)c2)c1 | 49.7 | 90.1 | 89.3 | 28.9% (active) |
| O=C(Nc1cccc(C(F)(F)F)c1)c1cccc(I)c1 | 49.4 | 83.8 | 82.2 | 17.5% (active) |
| N#Cc1cccc(C(=O)Nc2ccccc2)c1 | 58.9 | 89.5 | 105 | 69.6% (active) |
| COc1cccc(C(=O)Nc2cccc(F)c2)c1 | 7.84 | 32.6 | 79.2 | 44.5% (active) |
| Cc1cccc(C(=O)Nc2cccc(I)c2)c1 | 61.9 | 110 | 93.2 | 13.3% (active) |
| O=C(Nc1cccc(I)c1)c1cccc(I)c1 | 87.3 | 90.6 | 96.7 | 25.1% (active) |
| NC(=O)c1ccccc1NC(=O)c1cccc(I)c1 | 91.2 | 98.8 | 87.5 | 35.5% (active) |
| Cc1cccc(C(=O)Nc2cccc(NC(=O)c3cccc(C)c3)c2)c1 | 70.5 | 118 | 102 | 51.6% (active) |
| COc1cccc(C(=O)Nc2cccc(I)c2)c1 | 78.2 | 80 | 92.5 | 23% (active) |
| O=C(Nc1cccc(C(F)(F)F)c1)c1ccccc1I | 14.6 | 92 | 79.2 | 14.3% (active) |
| O=C(Nc1cccc(F)c1)c1cccc(Cl)c1 | 3.11 | 70.3 | 77.2 | 34.1% (active) |
| N#Cc1cccc(C(=O)NCc2ccc3c(c2)OCO3)c1 | 79.6 | 79.7 | 103 | 66.1% (active) |
| O=C(Nc1cccc(F)c1)c1ccccc1 | 83 | 92.8 | 102 | 43.6% (active) |
| COc1cc(NC(=O)c2cccc(C#N)c2)cc(OC)c1OC | 89.6 | 90.9 | 104 | 91.5% (inactive) |
| O=C(Nc1cccc([N+](=O)[O-])c1)c1cccc(F)c1 | 91.1 | 120 | 92.7 | 44.8% (active) |
| O=C(Nc1cccc(NC(=O)c2ccccc2)c1)c1ccccc1 | 106 | 103 | 92.6 | 44% (active) |
| N#Cc1cccc(C(=O)Nc2cccc(Br)c2)c1 | 62.4 | 89.7 | 82.6 | 21.3% (active) |
| O=C(NCc1ccc2c(c1)OCO2)c1ccccc1 | 56.1 | 65.8 | 99.1 | 38.6% (active) |
| COc1cccc(C(=O)Nc2cccc(Cl)c2)c1 | 0 | 33 | 76.3 | 33.2% (active) |
| O=C(Nc1ccc(-n2ccnc2)cc1)c1cccc(Br)c1 | 44.9 | 75.3 | 84.4 | 72.6% (active) |
| COc1cccc(C(=O)Nc2cccc(S(=O)(=O)c3cccc(N)c3)c2)c1 | 132 | 112 | 105 | 98.1% (inactive) |
| Cc1cccc(C(=O)Nc2cccc(Br)c2)c1 | 26.6 | 101 | 90.2 | 18.6% (active) |
| O=C(Nc1ccc(N2CCOCC2)cc1)c1cccc(I)c1 | 95.3 | 99.3 | 94.4 | 74.5% (inactive) |
| Cc1cccc(C(=O)Nc2ccc(N3CCOCC3)cc2)c1 | 91 | 96 | 96.2 | 84.8% (inactive) |
| O=C(Nc1ccc(N2CCOCC2)cc1)c1ccccc1I | 86.7 | 96.2 | 86.1 | 59.6% (active) |
